Experimental data taken from PubChem BioAssay (Tox21).
Inconclusive results are not listed. Calls of active or inactive are those of the source. Calls come from the whole dose curve; as a rule, active = well fitted activation curve with a large enough effect in the signal ratio in the repeat runs, with a control signal flat (not every such curve was filed as active); inconclusive = weak or mixed curves; inactive = flat fitted curve, though single readings scatter; the % refers to the signal ratio.

Assay: qHTS assay for small molecule activators of the heat shock response signaling pathway (AID 743210)
Conditions: HeLa HSE-bla reporter, beta-lactamase ratio, 5 h; series mostly up to 62.6 µM; activation: at the top concentration
Source text: U.S. Tox21 Program National Center for Advancing Translational Sciences [NCATS] NIH Chemical Genomics Center [NCGC] U.S. Environmental Protection Agency [EPA] National Institutes of Environmental Health Sciences [NIEHS] National Toxicology Program [NTP] U.S. Food and Drug Administration [FDA] Tox21 Assay Overview: Various chemicals, environmental and physiological stress conditions may lead to the activation of heat shock response/ unfolded protein response (HSR/UPR). There are three heat shock transcription factors (HSFs) (HSF-1, -2, and -4) mediating transcriptional regulation of the human HSR. To identify the compounds that activate HSR signaling, HSE-bla HeLa cell line (Invitrogen, Carlsbad, CA, USA) containing a beta-lactamase reporter gene under the control of the heat shock response elements was used to screen the Tox21 10K compound library.
Tox21 Assay Protocol Summary: The CellSensor HSE-bla HeLa cells (Invitrogen, Carlsbad, CA, USA) were dispensed at 1500 cells/6uL/well into 1536-well black wall/clear bottom plates using a Multidrop combi (Thermo Fisher Scientific, Waltham, MA) dispenser. After the assay plates were incubated at 37 C and 5% CO2 overnight, 23 nL of compounds dissolved in DMSO, positive controls or DMSO only was transferred to the assay plate by a Pintool station (Kalypsys, San Diego, CA). The plates were incubated at 37 C for 5 h. After 1 uL of LiveBLAzerTM B/G FRET substrate was added using a Flying Reagent Dispenser (Beckman Coulter, Indianapolis, IN, USA), the plates were incubated at room temperature for 2.5 h, and fluorescence intensity was measured by an Envision plate reader (PerkinElmer, Shelton, CT).
% is set by controls: 0 for no effect and ±100 for the full control effect.

Row | Structure (SMILES) | activation
1 | CN(C)CCOCCN(C)CCO | -1.52% (inactive)
2 | NC(=O)C1(N2CCCCC2)CCN(CCCC(=O)c2ccc(F)cc2)CC1 | -0.214% (inactive)
3 | CCCCC(=O)N(C)C | 0.675% (inactive)
4 | OC(CCN1CCCCC1)(c1ccccc1)c1ccccc1 | -0.436% (inactive)
5 | CCOC(=O)CCCCCCCCC(=O)OCC | -1.16% (inactive)
6 | C=C[C@@H](C)CCC=C(C)C | -1.2% (inactive)
7 | CO[Si](CCCCl)(OC)OC | -0.93% (inactive)
8 | COCC(=O)Nc1c(I)c(C(=O)NCC(O)CO)c(I)c(C(=O)N(C)CC(O)CO)c1I (stereo not given) | -0.615% (inactive)
9 | CC(C)(C)c1ccc(C=O)cc1 | -0.521% (inactive)
10 | CCCCCC1Nc2cc(C(F)(F)F)c(S(N)(=O)=O)cc2S(=O)(=O)N1 (stereo not given) | 0.125% (inactive)
11 | CCN(CCO)c1cccc(C)c1 | 0.172% (inactive)
12 | NC(Cc1c[nH]c2ccccc12)C(=O)O (stereo not given) | -0.0446% (inactive)
13 | C=CCOc1c(Br)cc(C(C)(C)c2cc(Br)c(OCC=C)c(Br)c2)cc1Br | 0.345% (inactive)
14 | CCCCCCCCCCC | 0.006% (inactive)
15 | COc1ccc(N=Nc2cc(C)c(N=Nc3ccc(S(=O)(=O)O)cc3)cc2OC)cc1 | -3% (inactive)
16 | Cc1oc(=O)oc1CN1CCN(c2cc3c(cc2F)c(=O)c(C(=O)O)c2n3C(C)S2)CC1 (stereo not given) | 2.53% (inactive)
17 | CCS(=O)(=O)CCn1c([N+](=O)[O-])cnc1C | -0.953% (inactive)
18 | CC(=O)Nc1ncc([N+](=O)[O-])s1 | -0.9% (inactive)
19 | CCCCCCCCCCCCCCCC(=O)NCCO | -0.0582% (inactive)
20 | Cn1c(=O)c2c(ncn2CC2OCCO2)n(C)c1=O | -0.025% (inactive)

Row | Structure (SMILES) | activation
21 | NS(=O)(=O)c1cc2c(cc1Cl)NC(C(Cl)Cl)NS2(=O)=O (stereo not given) | -1.47% (inactive)
22 | Cc1nc(C)nc(N2C[C@@H](C)N(c3ccnc([C@@H](C)O)n3)[C@@H](C)C2)n1 | -2.07% (inactive)
23 | CC(=O)OCCCc1ccccc1 | 0.326% (inactive)
24 | CCN(CC)C(=O)C1CN2CCc3cc(OC)c(OC)cc3C2CC1OC(C)=O (stereo not given) | 0.67% (inactive)
25 | Cc1cc(O)c2c(c1)C(=O)c1cccc(O)c1C2=O | -0.111% (inactive)
26 | CCN1CN(CC)CN(CC)C1 | -0.172% (inactive)
27 | CC(C)=CC(C)(C)C | -0.124% (inactive)
28 | CCNC(=O)NCCCOc1cccc(CN2CCCCC2)c1 | -1.06% (inactive)
29 | CC(C)C(=O)Nc1cccc(C(F)(F)F)c1 | -0.0874% (inactive)
30 | C/C=C(\C)C(=O)OCC/C=C\CC | 0.504% (inactive)
31 | O=C(CN1CCN(Cc2ccc3c(c2)OCO3)CC1)N1c2ccccc2Sc2ccccc21 | 0.728% (inactive)
32 | CN(C1CCCCC1)S(=O)(=O)c1ccccc1N | -0.257% (inactive)
33 | CCCCC(CC)CNC(=O)CC(C)OC(=O)CCC(=O)O (stereo not given) | -0.25% (inactive)
34 | Nc1nc(=O)n([C@@H]2O[C@H](CO)[C@@H](O)[C@@H]2F)cc1I | -0.32% (inactive)
35 | C[Si]1(C)N[Si](C)(C)N[Si](C)(C)N1 | -0.193% (inactive)
36 | C=C[Si](C)(C)O[Si](C)(C)C=C | -1.23% (inactive)
37 | c1ccccc1 | -2.16% (inactive)
38 | Oc1ccccc1Cc1ccccc1O | -0.118% (inactive)
39 | COC(=O)CCC(=O)O | -0.457% (inactive)
40 | CN[C@@H]1[C@@H](O)[C@@H](O[C@@H]2[C@H](O)[C@H](O[C@H]3OC(CN)=CC[C@H]3N)[C@@H](N)C[C@H]2N)OCC1(C)O (stereo not given in full) | -0.651% (inactive)
